The results in this text go back to PubChem BioAssay (EPA / NIEHS).

Records with an inconclusive call do not appear. Active and inactive are the calls of the source. How the source made its calls: active means hit-call score of the fitted dose curve at least 0.9, where 1 is the maximum; inconclusive means response in the unintended direction; inactive means score below 0.9.

Sequence of human Vitamin D Receptor (VDR), VDR (gene 7421) (P11473 whole entry, looked up, the tested form may be a part): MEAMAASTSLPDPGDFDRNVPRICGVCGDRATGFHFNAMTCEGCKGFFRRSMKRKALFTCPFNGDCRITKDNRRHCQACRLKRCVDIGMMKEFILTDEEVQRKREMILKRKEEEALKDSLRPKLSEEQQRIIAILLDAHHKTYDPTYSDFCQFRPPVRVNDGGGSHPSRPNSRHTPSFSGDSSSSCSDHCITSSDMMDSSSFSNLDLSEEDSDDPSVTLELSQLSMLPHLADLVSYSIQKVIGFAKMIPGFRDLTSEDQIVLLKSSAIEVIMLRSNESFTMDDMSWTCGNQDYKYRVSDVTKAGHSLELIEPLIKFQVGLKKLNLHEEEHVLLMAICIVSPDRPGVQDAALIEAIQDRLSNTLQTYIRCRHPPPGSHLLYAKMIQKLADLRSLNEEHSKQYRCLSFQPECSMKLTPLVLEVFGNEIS

The assay addresses human Vitamin D Receptor (VDR), VDR (gene 7421) (UniProt P11473). Briefly: ATG_VDR_TRANS: Attagene TRANS-FACTORIAL HepG2 Assay for human Vitamin D Receptor (VDR) (AID 2283022). Summed up:
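HepG2 cells were transiently transfected with GAL4-UAS reporter units and a chimeric VDR-Gal4 construct, then dosed for 24 hours. Reporter mRNA was quantified by RT-PCR, fluorescent labeling, HpaI digestion and capillary electrophoresis; gain of signal analysed vs DMSO.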
Regarding `CC(C)CC(O)Cc1ccccc1` (stereo not given), the result was inactive.
To `CCc1ccc2c(c1)C(=O)c1ccccc1C2=O` belongs “inactive”.
For `Cc1ccc([N+](=O)[O-])cc1S(=O)(=O)O` the value was “inactive”; for `O=S(=O)(O)c1ccc2cc(O)c(S(=O)(=O)O)cc2c1`, “inactive”.
For `O=S(=O)(O)c1ccccc1C=Cc1ccc(-c2ccc(C=Cc3ccccc3S(=O)(=O)O)cc2)cc1` the value was “inactive”; for `Cc1cc(=O)n(-c2ccccc2)n1C`, “inactive”; for `O=C1CCCC(=O)O1`, “inactive”.
For the compound `OC1OCCOC1O` (stereo not given), the compound was called inactive.
With `Nc1ccc2cc3ccccc3cc2c1`, the call was inactive.
To `CC(=O)OC(C)C` belongs “inactive”.
